Common to all, as to experiment: DAPPL (digital affinity profiling via proximity ligation, sequencing); 10 mM Tris-HCl pH 7.5, 50 mM NaCl, 1 mM DTT, 4% glycerol, room temperature, 30 min; GST-TFs on glutathione beads, 16-mer random dsDNA library, 0.1% formaldehyde crosslink after washing; high values mean tight binding
Conditions in all cases: protein: recombinant; tags: N-terminal GST; dsDNA, one strand shown

For one test, the target named is T1, FLI1 (Homo sapiens, UniProt Q01543 1-452).
T1 sequence: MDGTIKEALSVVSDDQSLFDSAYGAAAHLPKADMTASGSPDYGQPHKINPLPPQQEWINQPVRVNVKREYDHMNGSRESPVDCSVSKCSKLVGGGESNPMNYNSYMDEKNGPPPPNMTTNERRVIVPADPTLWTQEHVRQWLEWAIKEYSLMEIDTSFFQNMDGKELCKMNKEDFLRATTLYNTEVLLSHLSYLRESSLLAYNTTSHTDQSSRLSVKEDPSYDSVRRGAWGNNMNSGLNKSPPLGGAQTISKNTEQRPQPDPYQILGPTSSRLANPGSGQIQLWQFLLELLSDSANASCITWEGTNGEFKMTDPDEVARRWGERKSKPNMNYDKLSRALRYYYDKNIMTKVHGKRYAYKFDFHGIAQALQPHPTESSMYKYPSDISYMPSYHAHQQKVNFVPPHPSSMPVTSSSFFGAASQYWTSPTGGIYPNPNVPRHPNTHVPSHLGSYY
Put shortly: (§1)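 Human transcription factors fused to GST were expressed in yeast, captured on glutathione beads, given DNA barcodes and pooled with a GST-only negative control. Pools were incubated with 200 nmole of a 16-mer random double-stranded DNA library in Tris/NaCl/DTT/glycerol buffer at room temperature for 30 min. They were then washed, crosslinked with 0.1% formaldehyde, proximity-ligated (BsaI/T4 ligase, 1 h, 37 °C), PCR-amplified and sequenced on an Illumina NextSeq500. Binding signal is each 6-mer's read frequency for a factor divided by its frequency for the GST control.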

The target in another test is T2, ELK1 (Homo sapiens, UniProt P19419 1-428).
T2 sequence: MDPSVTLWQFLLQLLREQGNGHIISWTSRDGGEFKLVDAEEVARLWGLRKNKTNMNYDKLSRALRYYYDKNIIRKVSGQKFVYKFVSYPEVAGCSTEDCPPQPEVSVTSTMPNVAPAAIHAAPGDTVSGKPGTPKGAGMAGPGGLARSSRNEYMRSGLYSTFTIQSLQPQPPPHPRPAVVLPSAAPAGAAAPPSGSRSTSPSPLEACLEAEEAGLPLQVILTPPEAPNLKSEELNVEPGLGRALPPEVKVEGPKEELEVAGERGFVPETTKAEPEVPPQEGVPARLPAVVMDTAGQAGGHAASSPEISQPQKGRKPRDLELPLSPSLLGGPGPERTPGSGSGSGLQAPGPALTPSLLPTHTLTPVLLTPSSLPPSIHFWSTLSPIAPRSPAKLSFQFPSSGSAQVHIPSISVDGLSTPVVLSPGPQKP
In outline: as §1

The target in the next test is T3, GABPA (Homo sapiens, UniProt Q06546 1-454).
T3 sequence: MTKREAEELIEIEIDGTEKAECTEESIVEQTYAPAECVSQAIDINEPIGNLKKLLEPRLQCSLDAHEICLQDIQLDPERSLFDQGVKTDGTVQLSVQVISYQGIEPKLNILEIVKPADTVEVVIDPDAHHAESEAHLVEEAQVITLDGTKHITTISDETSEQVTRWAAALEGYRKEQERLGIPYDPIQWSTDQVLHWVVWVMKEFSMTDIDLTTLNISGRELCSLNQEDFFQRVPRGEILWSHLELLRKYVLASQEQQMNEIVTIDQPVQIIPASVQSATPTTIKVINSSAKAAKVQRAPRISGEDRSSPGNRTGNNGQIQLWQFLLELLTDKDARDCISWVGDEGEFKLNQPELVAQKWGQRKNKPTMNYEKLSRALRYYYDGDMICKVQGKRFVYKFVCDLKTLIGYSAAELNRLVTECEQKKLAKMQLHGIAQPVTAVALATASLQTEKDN
Put shortly: as §1

The next test deals with T4, ERG (Homo sapiens, UniProt P11308 1-479).
T4 sequence: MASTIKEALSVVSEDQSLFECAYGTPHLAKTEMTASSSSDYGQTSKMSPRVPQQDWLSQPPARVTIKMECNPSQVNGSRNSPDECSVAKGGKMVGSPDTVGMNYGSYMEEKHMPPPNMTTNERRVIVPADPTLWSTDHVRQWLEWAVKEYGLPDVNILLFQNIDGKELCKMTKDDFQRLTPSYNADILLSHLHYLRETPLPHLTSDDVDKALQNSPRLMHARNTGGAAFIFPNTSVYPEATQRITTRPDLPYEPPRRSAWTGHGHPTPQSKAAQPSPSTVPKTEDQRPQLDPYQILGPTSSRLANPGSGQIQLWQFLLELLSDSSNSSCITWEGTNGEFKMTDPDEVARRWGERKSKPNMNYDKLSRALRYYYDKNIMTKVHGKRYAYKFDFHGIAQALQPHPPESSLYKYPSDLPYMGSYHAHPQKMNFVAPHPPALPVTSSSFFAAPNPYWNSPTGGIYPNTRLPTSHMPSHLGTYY
Put shortly:
as §1

The target in the next test is ELF1 (Homo sapiens, UniProt P32519 1-619). In outline: as §1
A further test has as its target T5, EHF (Homo sapiens, UniProt Q9NZC4 1-300).
T5 sequence: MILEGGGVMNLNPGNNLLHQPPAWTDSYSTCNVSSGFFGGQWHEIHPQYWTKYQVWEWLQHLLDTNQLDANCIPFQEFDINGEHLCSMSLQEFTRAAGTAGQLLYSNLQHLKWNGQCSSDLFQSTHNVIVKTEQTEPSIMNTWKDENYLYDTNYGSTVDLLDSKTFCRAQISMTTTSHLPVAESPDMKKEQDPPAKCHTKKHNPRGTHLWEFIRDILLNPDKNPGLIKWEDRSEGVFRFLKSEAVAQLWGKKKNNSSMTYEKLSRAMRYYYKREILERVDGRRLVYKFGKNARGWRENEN
In outline:
as §1

The target of a further test is SPI1 (Homo sapiens, UniProt P17947 1-270). Put shortly: as §1
The target in the next test is SPIB (Homo sapiens, UniProt Q01892 1-262). Put shortly:
as §1

The target in a further test is T6, ELK3 (Homo sapiens, UniProt P41970 1-407).
T6 sequence: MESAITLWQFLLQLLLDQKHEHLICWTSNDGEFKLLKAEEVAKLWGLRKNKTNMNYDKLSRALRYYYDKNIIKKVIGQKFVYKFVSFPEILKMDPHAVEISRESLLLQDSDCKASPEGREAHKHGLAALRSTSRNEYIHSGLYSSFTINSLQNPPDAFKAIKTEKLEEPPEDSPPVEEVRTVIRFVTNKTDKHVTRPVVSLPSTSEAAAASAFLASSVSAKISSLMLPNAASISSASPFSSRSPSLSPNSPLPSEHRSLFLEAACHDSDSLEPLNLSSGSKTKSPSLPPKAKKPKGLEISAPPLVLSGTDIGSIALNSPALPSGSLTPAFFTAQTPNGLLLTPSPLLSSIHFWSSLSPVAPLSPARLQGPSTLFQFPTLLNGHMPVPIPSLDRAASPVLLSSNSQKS
In outline:
as §1

ELF1, sequence (P32519 whole entry): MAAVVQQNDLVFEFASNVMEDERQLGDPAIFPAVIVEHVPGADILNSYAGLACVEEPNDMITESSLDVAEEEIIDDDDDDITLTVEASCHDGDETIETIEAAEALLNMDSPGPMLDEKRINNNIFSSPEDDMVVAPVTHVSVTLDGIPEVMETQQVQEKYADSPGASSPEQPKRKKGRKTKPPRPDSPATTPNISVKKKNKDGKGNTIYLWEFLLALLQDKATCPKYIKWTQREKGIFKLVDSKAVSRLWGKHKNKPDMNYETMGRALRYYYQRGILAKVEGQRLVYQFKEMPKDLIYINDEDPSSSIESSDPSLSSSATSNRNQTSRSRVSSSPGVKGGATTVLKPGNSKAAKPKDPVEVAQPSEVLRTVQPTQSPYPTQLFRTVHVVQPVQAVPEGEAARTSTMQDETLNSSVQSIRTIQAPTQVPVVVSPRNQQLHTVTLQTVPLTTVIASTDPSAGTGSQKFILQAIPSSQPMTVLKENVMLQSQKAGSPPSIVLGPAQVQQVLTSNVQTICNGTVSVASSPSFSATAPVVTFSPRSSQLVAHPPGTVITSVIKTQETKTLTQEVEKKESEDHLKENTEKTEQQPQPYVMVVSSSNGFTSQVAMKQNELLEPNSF
SPIB, sequence (Q01892 whole entry): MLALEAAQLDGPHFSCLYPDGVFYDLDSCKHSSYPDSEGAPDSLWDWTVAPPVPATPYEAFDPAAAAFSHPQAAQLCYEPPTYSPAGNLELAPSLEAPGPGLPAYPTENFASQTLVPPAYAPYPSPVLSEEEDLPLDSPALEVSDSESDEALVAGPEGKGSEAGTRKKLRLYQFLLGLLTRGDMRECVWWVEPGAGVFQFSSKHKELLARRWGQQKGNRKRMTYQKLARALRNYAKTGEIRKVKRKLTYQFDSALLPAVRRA

Turning to AGCTCA, the binding signal was 1.07 fold enrichment (6-mer frequency, TF over GST control) with FLI1; 1.1 fold enrichment (6-mer frequency, TF over GST control) with ELK1; 1.15 fold enrichment (6-mer frequency, TF over GST control) with GABPA; 1.08 fold enrichment (6-mer frequency, TF over GST control) with ERG; 1.2 fold enrichment (6-mer frequency, TF over GST control) with ELF1; 1.21 fold enrichment (6-mer frequency, TF over GST control) with EHF. In addition, the binding signal was 1.06 fold enrichment (6-mer frequency, TF over GST control) with SPI1; 1.17 fold enrichment (6-mer frequency, TF over GST control) with SPIB; 1.12 fold enrichment (6-mer frequency, TF over GST control) with ELK3.

With TGGCAC, the binding signal with FLI1 was 1.19 fold enrichment (6-mer frequency, TF over GST control); with ELK1, 1.23 fold enrichment (6-mer frequency, TF over GST control); with GABPA, 1.15 fold enrichment (6-mer frequency, TF over GST control); with ERG, 1.27 fold enrichment (6-mer frequency, TF over GST control); in the test with ELF1 it was 1.09 fold enrichment (6-mer frequency, TF over GST control); with EHF, 1.26 fold enrichment (6-mer frequency, TF over GST control). The binding signal with SPI1 is 1.14 fold enrichment (6-mer frequency, TF over GST control); with SPIB it was 1.18 fold enrichment (6-mer frequency, TF over GST control); with ELK3, 1.17 fold enrichment (6-mer frequency, TF over GST control).

With CAAACT, the binding signal with FLI1 is 1.18 fold enrichment (6-mer frequency, TF over GST control); in the test with ELK1 it was 1.14 fold enrichment (6-mer frequency, TF over GST control); in the test with GABPA, 1.21 fold enrichment (6-mer frequency, TF over GST control); with ERG it was 1.12 fold enrichment (6-mer frequency, TF over GST control); with ELF1, 1.17 fold enrichment (6-mer frequency, TF over GST control); with EHF, 1.15 fold enrichment (6-mer frequency, TF over GST control). The binding signal is 1.12 fold enrichment (6-mer frequency, TF over GST control) with SPI1; 1.14 fold enrichment (6-mer frequency, TF over GST control) with SPIB; 1.23 fold enrichment (6-mer frequency, TF over GST control) in the test with ELK3.

On to ATGTGG, for which the binding signal with FLI1 was 1.08 fold enrichment (6-mer frequency, TF over GST control); with ELK1, 1.05 fold enrichment (6-mer frequency, TF over GST control); with GABPA, 1.11 fold enrichment (6-mer frequency, TF over GST control); with ERG, 1.21 fold enrichment (6-mer frequency, TF over GST control); with ELF1 it was 1.18 fold enrichment (6-mer frequency, TF over GST control); with EHF it was 1.23 fold enrichment (6-mer frequency, TF over GST control). The binding signal in the test with SPI1 is 1.02 fold enrichment (6-mer frequency, TF over GST control); in the test with SPIB, 1.31 fold enrichment (6-mer frequency, TF over GST control); in the test with ELK3 it was 1.1 fold enrichment (6-mer frequency, TF over GST control).

For the sequence TGTGCC, the binding signal in the test with FLI1 was 1.17 fold enrichment (6-mer frequency, TF over GST control); with ELK1, 1.2 fold enrichment (6-mer frequency, TF over GST control); in the test with GABPA, 1.07 fold enrichment (6-mer frequency, TF over GST control); in the test with ERG, 1.17 fold enrichment (6-mer frequency, TF over GST control); with ELF1, 1.21 fold enrichment (6-mer frequency, TF over GST control); in the test with EHF, 1.02 fold enrichment (6-mer frequency, TF over GST control). For the same sequence, the binding signal was 1.06 fold enrichment (6-mer frequency, TF over GST control) in the test with SPI1; 1.04 fold enrichment (6-mer frequency, TF over GST control) with SPIB; 1.3 fold enrichment (6-mer frequency, TF over GST control) in the test with ELK3.

Take GCTGTT: the binding signal in the test with FLI1 was 1.04 fold enrichment (6-mer frequency, TF over GST control); in the test with ELK1 it was 1.07 fold enrichment (6-mer frequency, TF over GST control); in the test with GABPA, 1.12 fold enrichment (6-mer frequency, TF over GST control); with ERG, 1.11 fold enrichment (6-mer frequency, TF over GST control); with ELF1, 1.1 fold enrichment (6-mer frequency, TF over GST control); in the test with EHF, 1.07 fold enrichment (6-mer frequency, TF over GST control). The binding signal in the test with SPI1 was 1.06 fold enrichment (6-mer frequency, TF over GST control); in the test with SPIB, 1.03 fold enrichment (6-mer frequency, TF over GST control); in the test with ELK3, 1.04 fold enrichment (6-mer frequency, TF over GST control).

Take ACCCGG: the binding signal is 1.62 fold enrichment (6-mer frequency, TF over GST control) in the test with FLI1; 1.67 fold enrichment (6-mer frequency, TF over GST control) in the test with ELK1; 1.62 fold enrichment (6-mer frequency, TF over GST control) with GABPA; 1.84 fold enrichment (6-mer frequency, TF over GST control) in the test with ERG; 1.75 fold enrichment (6-mer frequency, TF over GST control) in the test with ELF1; 1.96 fold enrichment (6-mer frequency, TF over GST control) with EHF. The binding signal with SPI1 is 1.54 fold enrichment (6-mer frequency, TF over GST control); with SPIB, 1.77 fold enrichment (6-mer frequency, TF over GST control); with ELK3 it was 1.71 fold enrichment (6-mer frequency, TF over GST control).

In the case of TACCCA, the binding signal in the test with FLI1 is 1.01 fold enrichment (6-mer frequency, TF over GST control); with ELK1, 1.09 fold enrichment (6-mer frequency, TF over GST control); with GABPA, 1.12 fold enrichment (6-mer frequency, TF over GST control); with ERG, 1.03 fold enrichment (6-mer frequency, TF over GST control); with ELF1, 1.07 fold enrichment (6-mer frequency, TF over GST control); with EHF, 1.05 fold enrichment (6-mer frequency, TF over GST control). The binding signal is 1.09 fold enrichment (6-mer frequency, TF over GST control) with SPI1; 1.1 fold enrichment (6-mer frequency, TF over GST control) with SPIB; 1.09 fold enrichment (6-mer frequency, TF over GST control) with ELK3.
